According to PubChem BioAssay (Tox21):
Records with an inconclusive call do not appear. Activity calls are given as the source filed them. Unless noted, calls come from the whole dose curve; as a rule, active = well fitted curve in the direction sought with a large enough effect in the repeat runs; inconclusive = weak or mixed curves; inactive = no such curve, though single readings can be large; an effect the other way counts as inactive or inconclusive.

Legend:
[1] = qHTS assay to identify small molecule agonists of the NFkB signaling pathway - cell viability counter screen (AID 1159515; calls by dose curve; note: series mostly up to about 61 µM; % is set by controls: 0 for no effect and ±100 for the full control effect; nearly all actives have a fitted effect of over 55% in size)
How it was run: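 Parallel cytotoxicity counter screen in ME-180 cells carrying an NFkB-response-element beta-lactamase reporter, 2,000 cells/well. Compound exposure lasted 5 hr at 37 C, 5% CO2. Cell viability was quantified by CellTiter-Glo luminescence.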

[2] = qHTS assay to identify small molecule agonists of the endoplasmic reticulum stress response signaling pathway (AID 1159516; active = well fitted activation curve with a large enough effect in the signal ratio in the repeat runs, not every such curve was filed as active; the % refers to the signal ratio; note: potency is the fitted concentration of half-maximal effect; for activation: % is set by controls: 0 for no effect and ±100 for the full control effect)
How it was run: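 Using a HeLa line with an ESRE-driven beta-lactamase gene, agonist activity was measured by FRET substrate fluorescence (460 and 530 nm emission) after cells were treated with compounds for 5 hr at 37 C and 5% CO2.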

[3] = qHTS assay to identify small molecule agonists of the endoplasmic reticulum stress response signaling pathway - cell viability counter screen (AID 1159517; calls by dose curve;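 note: HeLa cells carrying an ER stress response element beta-lactamase reporter; series mostly up to about 61 µM; % is set by controls: 0 for no effect and ±100 for the full control effect; nearly all actives have a fitted effect of over 50% in size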)
How it was run: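 Steps: seed 1,500 ESRE-bla HeLa cells per well; incubate overnight at 37 C, 5% CO2; add compounds in DMSO for 5 hr; run FRET substrate 2 hr RT; add CellTiter-Glo, wait 30 min, read luminescence.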

[4] = qHTS assay to identify small molecule antagonists of the retinoid-related orphan receptor gamma (ROR-gamma) signaling pathway - cell viability counter screen (AID 1159520); note: nearly all actives have a fitted effect of over 50% in size; note: potency is the fitted concentration of half-maximal effect
How it was run: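 Tet-on ROR gamma CHO cells were given compounds for 2 hr, then doxycycline hyclate at 1 uM final, and incubated 16 hr at 37 C. Viability was measured as ATP content by CellTiter-Glo luminescence.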

[5] = molecular target: Nuclear receptor ROR-gamma (Homo sapiens) (UniProt P51449); test: qHTS assay to identify small molecule antagonists of the retinoid-related orphan receptor gamma (ROR-gamma) signaling pathway (AID 1159521; note: nearly all actives have a fitted effect of over 50% in size; note: potency is the fitted concentration of half-maximal effect)
How it was run: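 Test compounds were applied to Tet-on RORγ CHO cells 2 h ahead of doxycycline hyclate (1 uM final). Luciferase reporter activity was quantified by luminescence after 16 h at 37 C and 5% CO2.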

[6] = qHTS assay to identify small molecule agonists of the AP-1 signaling pathway - cell viability counter screen (AID 1159525; calls by dose curve; note: nearly all actives have a fitted effect of over 55% in size)
How it was run: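 Same-well cytotoxicity counter screen of the Tox21 10K library in ME-180 cells. The readout is ATP-dependent luminescence after 5 h compound treatment. Data are normalised to DMSO and tetra n-octyl ammonium bromide controls.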

[7] = qHTS assay to identify small molecule agonists of the AP-1 signaling pathway (AID 1159526; calls by dose curve; note: % is set by controls: 0 for no effect and ±100 for the full control effect)
[8] = qHTS assay to identify small molecule agonists of the RXR signaling pathway - cell viability counter screen (AID 1159529); note: nearly all actives have a fitted effect of over 50% in size; note: potency is the fitted concentration of half-maximal effect
How it was run: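 Compounds dissolved in DMSO were pinned onto HEK 293T cells carrying a beta-lactamase reporter under RXR-alpha control and incubated 16 hr. Cytotoxicity was then quantified by CellTiter-Glo luminescence.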

[9] = qHTS assay to identify small molecule antagonists of the retinoic acid receptor (RAR) signaling pathway (AID 1159552)
How it was run: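 Test chemicals and DMSO controls were pin-transferred onto C3RL4 cells a day after seeding; retinol (1 uM final) followed at once. Luminescent reporter output was quantified after 6 hr of co-incubation and 30 min with detection reagent.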

[10] = qHTS assay to identify small molecule agonists of the retinoic acid receptor (RAR) signaling pathway (AID 1159553); note: % is set by controls: 0 for no effect and ±100 for the full control effect
How it was run: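 Quantitative high-throughput format: the Tox21 10K library was tested on C3RL4 RARE-luciferase cells for 6 hr at 37 C and 5% CO2, with luminescence measured after a 30 min room-temperature reagent step.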

[11] = qHTS assay to identify small molecule antagonists of the estrogen related receptor (ERR) signaling pathway from Tox21 library - cell viability counter screen (AID 1224834); note: % is set by controls: 0 for no effect and ±100 for the full control effect; nearly all actives have a fitted effect of over 30% in size
How it was run: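 Compounds in DMSO were pinned onto ERR cells that had been incubated for 6 h, and the plates were held at 37 C for 17.5 h. CellTiter-Fluor reagent was then added and fluorescence was measured after 30 min.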

[12] = qHTS assay to identify small molecule agonists of the constitutive androstane receptor (CAR) signaling pathway - cell viability counter screen (AID 1224836); note: series mostly up to about 92 µM; % is set by controls: 0 for no effect and ±100 for the full control effect; nearly all actives have a fitted effect of over 45% in size
How it was run: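 23 h treatment, 37 C, 5% CO2. Cell line: HepG2 stably expressing hCAR with a CYP2B6-2.2kb construct. Co-treatment: PK11195, 0.75 uM final. Read-out: CellTiter-Fluor fluorescence intensity.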

[13] = qHTS assay to identify small molecule antagonists of the retinoid acid receptor (RAR) signaling pathway - cell viability counter screen (AID 1159551); note: % is set by controls: 0 for no effect and ±100 for the full control effect; nearly all actives have a fitted effect of over 35% in size
How it was run: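 ATP-based viability, C3RL4 cells, 6 h at 37 C with 1 uM final retinol co-added after compound; luminescence read 30 min post CellTiter-Glo, RT.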

[14] = molecular target: Luciferin 4-monooxygenase (Photinus pyralis) (UniProt P08659); test: qHTS assay to identify small molecule inhibitors of firefly luciferase (AID 1224835); note: nearly all actives have a fitted effect of over 25% in size; note: potency is the fitted concentration of half-maximal effect
How it was run: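 Biochemical qHTS: compounds run as interplate titrations against purified firefly enzyme, with D-luciferin and ATP each at its KM concentration. Light output recorded by CCD imaging.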

[15] = molecular target: Retinoic acid receptor RXR-alpha (Homo sapiens) (UniProt P19793); test: qHTS assay to identify small molecule agonists of the RXR signaling pathway (AID 1159527; calls by dose curve; note: % is set by controls: 0 for no effect and ±100 for the full control effect; nearly all actives have a fitted effect of over 35% in size)
How it was run: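 Using 9-cis retinoic acid as the reference agonist, chemicals were tested in HEK 293T cells […] for 16 hr; substrate loading lasted 2 hr at room temperature.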

[16] = qHTS assay to identify small molecule antagonists of the estrogen related receptor (ERR) signaling pathway - cell viability counter screen (AID 1224818);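 note: series mostly up to about 46 µM; viability measured after 17.5 h of compound exposure; % is set by controls: 0 for no effect and ±100 for the full control effect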
How it was run: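 Quantitative high-throughput viability counter screen in ERR cells. Compounds (DMSO) incubated 17.5 h at 37 C; read-out was CellTiter-Fluor fluorescence.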

Luciferin 4-monooxygenase (Photinus pyralis), sequence (P08659 whole entry, looked up): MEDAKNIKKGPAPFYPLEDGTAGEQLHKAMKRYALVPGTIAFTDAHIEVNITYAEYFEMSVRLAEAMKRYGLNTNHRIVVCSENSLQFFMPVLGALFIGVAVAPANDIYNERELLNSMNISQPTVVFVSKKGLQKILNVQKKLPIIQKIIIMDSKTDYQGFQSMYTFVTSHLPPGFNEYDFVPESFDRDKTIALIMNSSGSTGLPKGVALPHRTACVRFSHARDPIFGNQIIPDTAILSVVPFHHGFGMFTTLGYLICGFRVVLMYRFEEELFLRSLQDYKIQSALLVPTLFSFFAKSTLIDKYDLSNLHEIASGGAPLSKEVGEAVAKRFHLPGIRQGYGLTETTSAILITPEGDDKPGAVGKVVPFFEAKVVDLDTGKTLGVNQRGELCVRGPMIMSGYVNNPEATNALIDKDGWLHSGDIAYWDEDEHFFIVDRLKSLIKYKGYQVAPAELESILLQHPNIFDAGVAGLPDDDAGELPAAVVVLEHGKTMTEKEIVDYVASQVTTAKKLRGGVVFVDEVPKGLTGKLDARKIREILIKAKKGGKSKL
Retinoic acid receptor RXR-alpha (Homo sapiens), sequence (P19793 whole entry, looked up): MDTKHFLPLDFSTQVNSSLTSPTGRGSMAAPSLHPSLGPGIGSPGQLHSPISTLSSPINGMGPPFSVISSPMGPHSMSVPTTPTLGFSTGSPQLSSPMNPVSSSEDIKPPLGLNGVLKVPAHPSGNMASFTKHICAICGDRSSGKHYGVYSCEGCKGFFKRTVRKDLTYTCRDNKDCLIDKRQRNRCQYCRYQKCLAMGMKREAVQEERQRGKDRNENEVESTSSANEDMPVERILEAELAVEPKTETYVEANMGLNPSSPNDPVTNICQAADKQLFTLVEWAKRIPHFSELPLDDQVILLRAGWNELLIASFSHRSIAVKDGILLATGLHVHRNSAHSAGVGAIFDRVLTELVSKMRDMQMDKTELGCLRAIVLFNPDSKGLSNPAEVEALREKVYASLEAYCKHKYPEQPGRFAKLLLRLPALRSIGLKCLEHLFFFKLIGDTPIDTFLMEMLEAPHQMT

O=C(c1ccc(O)cc1)c1ccc(O)cc1
inactive: Potency [1] | Potency [2] | outcome [3] | Potency [4] | Potency [5] | Potency [6] | Potency [7] | Potency [8] | Potency [9] | Potency [10] | Potency [11] | Potency [12]

C[Si](C)O[Si](C)(C)O[Si](C)(C)O[Si](C)C
inactive: Potency [1] | Potency [2] | outcome [3] | Potency [4] | Potency [5] | Potency [6] | Potency [7] | Potency [8] | Potency [13] | Potency [10] | Potency [11] | Potency [14] | Potency [12]

O=C1CCCCCO1
inactive: Potency [1] | Potency [2] | outcome [3] | Potency [4] | Potency [5] | Potency [6] | Potency [7] | Potency [8] | Potency [10] | Potency [11] | Potency [14] | Potency [12]

C[C@H](CCC(=O)O)[C@H]1CC[C@H]2[C@@H]3[C@H](O)C[C@@H]4C[C@H](O)CC[C@]4(C)[C@H]3CC[C@]12C
inactive: Potency [1] | Potency [2] | outcome [3] | Potency [4] | Potency [5] | Potency [6] | Potency [7] | Potency [13] | Potency [9] | Potency [10] | Potency [12]
active: Potency [14] 79.9 µM

CC[C@@H]1C[C@H](N(Cc2cc(C(F)(F)F)cc(C(F)(F)F)c2)C(C)=O)c2cc(C(F)(F)F)ccc2N1C(=O)OC(C)C
inactive: Potency [1] | Potency [2] | outcome [3] | Potency [4] | Potency [5] | Potency [6] | Potency [7] | Potency [8] | Potency [10] | Potency [11] | Potency [14]

Oc1ccc2c(c1)OCO2
inactive: Potency [1] | Potency [2] | outcome [3] | Potency [4] | Potency [5] | Potency [6] | Potency [7] | Potency [8] | Potency [13] | Potency [10] | Potency [11] | Potency [14] | Potency [12]

CCOc1ccc(NC(=O)CC(C)=O)cc1
inactive: Potency [1] | Potency [2] | outcome [3] | Potency [4] | Potency [5] | Potency [6] | Potency [7] | Potency [8] | Potency [13] | Potency [10] | Potency [11] | Potency [14] | Potency [12]

CCCCC(CC)(CO)CO
inactive: Potency [1] | Potency [2] | outcome [3] | Potency [4] | Potency [5] | Potency [6] | Potency [7] | Potency [8] | Potency [13] | Potency [10] | Potency [11] | Potency [14] | Potency [12]

O=C(O)c1cn(C2CC2)c2cc(Cl)c(F)cc2c1=O
inactive: Potency [1] | Potency [2] | outcome [3] | Potency [4] | Potency [5] | Potency [6] | Potency [7] | Potency [8] | Potency [13] | Potency [10] | Potency [11] | Potency [14] | Potency [12]

CCCCOC(O)CC (configuration not stated)
inactive: Potency [1] | Potency [2] | outcome [3] | Potency [4] | Potency [5] | Potency [6] | Potency [7] | Potency [13] | Potency [9] | Potency [10] | Potency [14] | Potency [12]

CC(=O)Nc1ccc(/C=N/NC(N)=S)cc1
inactive: Potency [1] | Potency [2] | outcome [3] | Potency [4] | Potency [5] | Potency [6] | Potency [7] | Potency [8] | Potency [9] | Potency [10] | Potency [14] | Potency [12]

OCC1CC2CC1C1CCC(CO)C21 (configuration not stated)
inactive: Potency [1] | Potency [2] | outcome [3] | Potency [4] | Potency [5] | Potency [6] | Potency [7] | Potency [13] | Potency [9] | Potency [10] | Potency [11] | Potency [14]

Cc1ccc(C(N)=O)cc1N
inactive: Potency [1] | Potency [2] | outcome [3] | Potency [4] | Potency [5] | Potency [6] | Potency [7] | Potency [8] | Potency [13] | Potency [11] | Potency [14] | Potency [12]

CN(C)CCCNCCCN
inactive: Potency [1] | Potency [2] | outcome [3] | Potency [4] | Potency [5] | Potency [6] | Potency [7] | Potency [13] | Potency [9] | Potency [10] | Potency [11] | Potency [14] | Potency [12]

Nc1nc(CC(=O)O)cs1
active: Potency [8] 21.9 µM
inactive: Potency [1] | Potency [2] | outcome [3] | Potency [4] | Potency [5] | Potency [6] | Potency [7] | Potency [13] | Potency [14] | Potency [12]

CCCCCCCCCCCCCCC1CO1 (configuration not stated)
inactive: Potency [1] | Potency [2] | outcome [3] | Potency [4] | Potency [5] | Potency [6] | Potency [7] | Potency [13] | Potency [9] | Potency [10] | Potency [11] | Potency [14] | Potency [12]

Cc1cccc(Oc2ccccc2)c1
inactive: Potency [1] | Potency [2] | outcome [3] | Potency [4] | Potency [5] | Potency [6] | Potency [7] | Potency [13] | Potency [14] | Potency [12]
active: Potency [8] 1.9 µM

CC(C)(C)c1cc(O)c(C(C)(C)C)cc1O
inactive: Potency [1] | outcome [3] | Potency [6] | Potency [7] | Potency [8] | Potency [13] | Potency [14]
active: Potency [2] 5.49 µM | Potency [4] 48.6 µM | Potency [5] 15.4 µM

CCCCCCCC/C=C\CCCCCCCC(N)=O
inactive: Potency [1] | Potency [2] | outcome [3] | Potency [4] | Potency [5] | Potency [6] | Potency [15] | Potency [8] | Potency [13] | Potency [10] | Potency [11] | Potency [14] | Potency [12]

CC(C)NCC(O)COc1ccc(CC(N)=O)cc1 (configuration not stated)
inactive: Potency [1] | Potency [2] | outcome [3] | Potency [4] | Potency [5] | Potency [6] | Potency [7] | Potency [13] | Potency [10] | outcome [16] | Potency [11] | Potency [14] | Potency [12]

O=C(C(=O)c1ccc(Br)cc1)c1ccc(Br)cc1
inactive: Potency [1] | Potency [2] | outcome [3] | activity, negative = cytotoxicity [4] -5.42% [at 19 µM] | activity change, negative = inhibition [5] 2.45% [at 19 µM] | viability change, negative = cytotoxic [6] 10.5% [at 15.8 µM] | activation [15] -4.31% [at 15.8 µM] | activity change, negative = cytotoxicity [8] 5.23% [at 15.8 µM] | activity change, negative = cytotoxicity [13] 1.34% [at 19 µM] | Potency [10] | viability change, negative = cytotoxic [11] -1.64% [at 19 µM] | activity change, negative = inhibition [14] 1.95% [at 23.6 µM] | viability change, negative = cytotoxic [12] 3.05% [at 19 µM]
